Results on 35 compounds are retold here after PubChem BioAssay (NCATS).

SMILES strings stand for the structures. Inconclusive results are not listed. Activity calls are given as the source filed them. Unless noted, calls follow the shape of the dose curve; as a rule, active = well fitted curve in the direction sought with a large enough effect; inconclusive = small, poorly fitted or top-dose-only effect, or another doubt; inactive = no such curve, though single readings can be large; an effect the other way counts as inactive or inconclusive. Non-standard residues stand in square brackets, D forms with d. Residues, ends and D or L forms follow the SMILES beside them. *: point of attachment. Sta = CC(C)C[C@H](N)[C@@H](O)CC(=O)O; Isovaleryl = CC(C)CC(=O)*

Experiment [1] in a line: NCATS anti-infectives library activity on HEK293 viability as a counter-qHTS vs the C. elegans viability qHTS (AID 1745854).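 Also: HEK293 cells exposed to compounds for 24 hr before the viability read; % is scaled to controls: 0 for no effect and ±100 for the full control effect.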 Particulars: HEK293 viability counter-screen; series mostly up to 41.8 µM. In outline: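 Compound titrations (final up to 41.7 uM) were incubated with HEK293 cells for 24 hr at 37C under 5% CO2. Viable cells were quantified with CellTiter-Glo after 10 min at ambient temperature.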
On the technique in general: Quantitative high-throughput screening tests each substance at several concentrations.

Experiment [2] has as its target Catechol O-methyltransferase (Homo sapiens) (UniProt P21964). Briefly: Confirmatory Screen for Target Class Profiling of Small Molecule Inhibitors of Methyltransferases (AID 1745852; calls by dose curve; also: potency is read from the fitted curve at half-maximal effect; as to activity change, negative = inhibition: % is scaled to controls: 0 for no effect and ±100 for the full control effect). As to conditions: MTase-Glo luminescence, SAH detection, recombinant enzyme, stronger effect = lower value; measured here: COMT max response unless noted.
Experiment [3] concerns the target Guanidinoacetate N-methyltransferase (Homo sapiens) (UniProt Q14353). Described as above. Particulars: MTase-Glo luminescence, SAH detection, recombinant enzyme; activity change, negative = inhibition: at 57.3 µM (top of the series).
Experiment [4] addresses Nicotinamide N-methyltransferase (Homo sapiens) (UniProt P40261). Described as above. As to conditions: MTase-Glo luminescence, SAH detection, recombinant enzyme, stronger effect = lower value; measured here: NNMT max response unless noted.
For experiment [5], the target named is Phenylethanolamine N-methyltransferase (Homo sapiens) (UniProt P11086). The experiment is described as above. As to conditions: MTase-Glo luminescence, SAH detection, recombinant enzyme, stronger effect = lower value; measured here: PNMT max response unless noted.
Sequence of Phenylethanolamine N-methyltransferase (Homo sapiens) (P11086 whole entry, looked up): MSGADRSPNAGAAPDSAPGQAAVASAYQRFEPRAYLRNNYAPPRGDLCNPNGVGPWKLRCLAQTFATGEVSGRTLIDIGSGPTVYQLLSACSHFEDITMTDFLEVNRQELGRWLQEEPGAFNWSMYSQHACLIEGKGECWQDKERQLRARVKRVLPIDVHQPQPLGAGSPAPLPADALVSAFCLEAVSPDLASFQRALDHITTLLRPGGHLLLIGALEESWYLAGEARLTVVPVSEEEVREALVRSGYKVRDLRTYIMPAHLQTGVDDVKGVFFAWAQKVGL
Experiment [6] can be described thus: NCATS anti-infectives library activity on the primary C. elegans qHTS viability assay (AID 1745855; calls by dose curve; also: potency is read from the fitted curve at half-maximal effect). As to conditions: C. elegans worm area imaging, day 7; series mostly up to 41.8 µM. In outline:
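Titration-based screen in worms: eggs hatched overnight in M9, L1 larvae fed TOP10 capsules in S medium with compound, incubated 21 °C for 7 days; fluorescent objects gated by size and intensity at days 0, 3 and 7.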

Experiment [7] is described as follows: Viability counterscreen for antagonist of constitutive androstane receptor (CAR) against the NCATS DSHEA and TCM libraries (AID 1794837).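 Also: compound exposure lasted 24 h before viability reading; 0% is about no effect.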 Particulars: CAR reporter cell line viability counterscreen, qHTS; series mostly up to 40 µM. The gist of the method:
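Cells: HepG2 line carrying CYP2B6 reporter and hCAR, seeded and attached 5 h. Then pin-transferred test substances plus agonist CITCO at 48 uM final; 24 h incubation; fluorogenic viability reagent, 1 h.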
A general note: A counterscreen serves to expose hits that act by an unwanted route or on another target.

A short description of experiment [8]: Viability counterscreen for agonist of constitutive androstane receptor (CAR) against the NCATS DSHEA and TCM libraries (AID 1794838).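 Also: HepG2 cells with CYP2B6 reporter and hCAR plus 0.75 µM PK11195 antagonist; 0% is about no effect.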 Particulars: HepG2 cell viability counterscreen, CAR agonist assay, co-treated with 0.75 µM CAR antagonist; series mostly up to 40 µM. An excerpt:
Assay Development and Screening Technology Laboratory (ADST)
National Center for Advancing Translational Sciences (NCATS), Rockville, MD
National Institute of Health (NIH), Bethesda, Maryland
Dietary Supplements and Natural Products have minor oversight of their safety and efficacy. We assembled a collection of Dietary Supplements and Natural Products (DSNP) as well as Traditional Chinese Medicinal (TCM) Plant extracts, which were screened against an in vitro panel of assays, including a liver cytochrome p450 enzyme panel, CAR/PXR signaling pathways, and P-gp transporter assays, to assess their activity. This pipeline facilitated the interrogation of Natural Product-Drug Interaction (NaPDI) through prominent metabolizing pathways. In addition, we compared the activity profiles of the DSNP/TCM substances with those of an approved drug collection. […] Overall, we highlight four significant bioactivity profiles (measured by p-values) as examples of this prediction. […]
8; Detector 1; Fluorescence intensity; ViewLux plate reader (excitation 405 nm, emission 540 nm). […]
11; Detector 2; Luminescence intensity; ViewLux. […]
8. Fluorescence intensity (Ex/Em = 405 nm/540 nm) is obtained using the ViewLux plate reader to determine cell viability. […]
10. Luminescence intensity is read using the ViewLux detector. […]

For experiment [9], the target named is Nuclear receptor subfamily 1 group I member 3 (Homo sapiens) (UniProt Q14994). Briefly: Primary qHTS for agonist of constitutive androstane receptor (CAR) against the NCATS DSHEA and TCM libraries (AID 1794839).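 Also: HepG2 cells expressing human CAR with a CYP2B6 reporter plus PK11195 antagonist; luciferase reporter luminescence read with ONE-Glo; 0% is about no effect.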 As to conditions: CAR agonist reporter cells, qHTS luminescence, CAR antagonist co-added at 0.75 µM; series mostly up to 40 µM. In outline:
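qHTS, agonist mode: HepG2-CYP2B6-hCAR, 2,500 cells/well, 5 h attach; cpds + PK11195 0.75 µM final; 24 h, 37 °C, 5% CO2. Readouts: CellTiter-Fluor (405/540 nm), then ONE-Glo luminescence.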

A short description of experiment [10]: HepG2 viability counterscreen (readout 2: ATP content) against the NCATS DSHEA and TCM libraries (AID 1794840). Also: 0% is about no effect. As to conditions: ATP content luminescence; series mostly up to 27.3 µM. The gist of the method:
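Same wells read twice: first fluorescence from cleaved GF-AFC substrate (25 uM final, 30 min, 37C) for live-cell protease, then CellTiter-Glo luminescence after 30 min at room temperature for ATP. HepG2 cells were exposed ~24 h to substances.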

Sequence of Nicotinamide N-methyltransferase (Homo sapiens) (P40261 whole entry, looked up): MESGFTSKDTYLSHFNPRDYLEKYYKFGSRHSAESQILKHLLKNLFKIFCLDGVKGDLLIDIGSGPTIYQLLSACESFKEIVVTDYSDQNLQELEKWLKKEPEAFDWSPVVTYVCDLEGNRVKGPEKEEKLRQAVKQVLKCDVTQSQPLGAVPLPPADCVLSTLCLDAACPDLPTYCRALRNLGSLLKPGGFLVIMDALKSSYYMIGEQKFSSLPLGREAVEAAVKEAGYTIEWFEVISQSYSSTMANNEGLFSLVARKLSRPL
Sequence of Catechol O-methyltransferase (Homo sapiens) (P21964 whole entry, looked up): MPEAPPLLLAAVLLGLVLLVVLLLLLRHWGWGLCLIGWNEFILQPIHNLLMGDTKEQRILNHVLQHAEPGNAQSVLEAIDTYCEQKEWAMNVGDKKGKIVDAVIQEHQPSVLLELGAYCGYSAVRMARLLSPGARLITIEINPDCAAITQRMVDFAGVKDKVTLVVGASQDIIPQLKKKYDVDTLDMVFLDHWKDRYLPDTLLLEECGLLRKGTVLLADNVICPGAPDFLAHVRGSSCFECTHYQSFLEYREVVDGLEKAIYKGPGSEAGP
Sequence of Nuclear receptor subfamily 1 group I member 3 (Homo sapiens) (Q14994 whole entry, looked up): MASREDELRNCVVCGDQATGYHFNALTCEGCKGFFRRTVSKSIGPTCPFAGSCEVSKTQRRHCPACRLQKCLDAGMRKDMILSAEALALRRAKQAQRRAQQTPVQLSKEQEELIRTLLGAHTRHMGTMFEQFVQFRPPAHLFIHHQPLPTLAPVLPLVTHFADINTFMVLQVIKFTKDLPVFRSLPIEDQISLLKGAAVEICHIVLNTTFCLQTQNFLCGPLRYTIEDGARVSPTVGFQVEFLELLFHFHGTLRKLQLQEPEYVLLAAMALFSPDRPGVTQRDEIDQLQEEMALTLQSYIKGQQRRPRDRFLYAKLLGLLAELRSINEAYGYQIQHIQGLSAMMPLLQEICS

As to `C[C@H](Cn1cnc2c(N)ncnc21)OCP(=O)(O)O`, the outcome in [1] was “inactive”.

For `Cc1cc(Cl)ccc1OCCCC(=O)NO`, the outcome in experiment [1] is “inactive”.

For the compound `Oc1ccc(OCc2ccccc2)cc1`, the outcome in [1] was “inactive”.

Turning to `Cc1nc(Nc2ncc(C(=O)Nc3c(C)cccc3Cl)s2)cc(N2CCN(CCO)CC2)n1`, the activity in [2] was -54.8%; in experiment [4], -33%; in [5], -52.6%. Further, in [3], the Potency was 30.4 µM (active). For the same compound, the outcome in experiment [1] is “inactive”.

For the compound `COc1ccc2cc([C@H](C)C(=O)O)ccc2c1`, the outcome in experiment [1] was “inactive”. In addition, the Potency result in experiment [6] is “inactive”.

In the case of `CCOC(=O)c1c(C)n(C)c2ccc(O)cc12`, in experiment [1], the outcome was “inactive”.

For `N=C(N)c1ccc2cc(OC(=O)c3ccc(N=C(N)N)cc3)ccc2c1`, in experiment [1], the outcome was “inactive”. Further, the Potency result in [6] was “inactive”.

As for `CC(C)[C@H](N)C(=O)OCCOCn1cnc2c(=O)[nH]c(N)nc21`, the outcome in [1] is “inactive”.

`CC(C)c1nc(CN(C)C(=O)N[C@H](C(=O)N[C@@H](Cc2ccccc2)C[C@H](O)[C@H](Cc2ccccc2)NC(=O)OCc2cncs2)C(C)C)cs1`: the outcome in experiment [1] was “inactive”.

On to `CC(C)C[C@H](NC(=O)[C@H](Cc1ccccc1)NC(=O)c1cnccn1)B(O)O`, for which the Potency in [6] is 2.3 µM (active).

`N=C(N=C(N)N)N1CCOCC1`: in experiment [1], the outcome is “inactive”. For the same compound, in [6], the Potency result was “inactive”.

Consider `Oc1ccc2ccccc2c1SSc1c(O)ccc2ccccc12`, for which the figures for the activity in experiment [2], in [4] and in experiment [5] were 22.1%, -8.59% and 2.32%, respectively. The activity change, negative = inhibition in [3] was -0.328%.

For `COc1cc(Nc2c(C#N)cnc3cc(OCCCN4CCN(C)CC4)c(OC)cc23)c(Cl)cc1Cl`, the values for the activity in experiment [2], in [4] and in experiment [5] were -94.4%, -86.9% and -96.9%, respectively. For the same compound, in [3], the Potency was 12.1 µM (active).

Take `Clc1ccc(C(Cn2ccnc2)OCc2c(Cl)cccc2Cl)c(Cl)c1` (stereo not drawn): the activity in experiment [2] was -8.16%; in [4], -55.2%; in experiment [5], -12.3%. In experiment [3], the activity change, negative = inhibition was -4.74%.

Take `O=c1oc2cc(O)ccc2s1`: the outcome in experiment [1] was “inactive”.

As for `O=P(O)(O)C(O)(Cn1ccnc1)P(=O)(O)O`, the activity change, negative = cytotoxicity in experiment [1] was -5.55% [at 3.71 µM] (inactive).

With `Cc1ccc(Nc2nccc(N(C)c3ccc4c(C)n(C)nc4c3)n2)cc1S(N)(=O)=O`, the activity was -4.72% in [2], -0.226% in experiment [4] and -2.8% in [5]. Further, the activity change, negative = inhibition in experiment [3] was 0%.

Take `O=C1NC(=O)C(c2ccccc2[N+](=O)[O-])=C1Nc1ccc(O)c(Cl)c1`: the outcome in experiment [1] is “inactive”.

As for `Cc1cc(O)c2c(c1)C(=O)c1cc(O)cc(O)c1C2=O`, the outcome in experiment [7], in [8], in [9] and in experiment [10] was “inactive” each time.

`COC(=O)N[C@H](C(=O)N[C@@H](Cc1ccccc1)[C@@H](O)CN(Cc1ccc(-c2ccccn2)cc1)NC(=O)[C@@H](NC(=O)OC)C(C)(C)C)C(C)(C)C`: the outcome in experiment [1] was “inactive”.

Regarding `COc1c(O)cc2c(c1O)[C@@H]1O[C@H](CO)[C@@H](O)[C@H](O)[C@H]1OC2=O`, the activity in [2] was -77.9%; in experiment [4], 1.14%; in [5], -0.831%. Also, the activity change, negative = inhibition in experiment [3] amounted to 0%. Also, the outcome in experiment [1] is “inactive”.

Take `CCN(CCO)CCCC(C)Nc1ccnc2cc(Cl)ccc12` (stereo not drawn): in experiment [1], the activity change, negative = cytotoxicity was -19.5% [at 3.71 µM] (inactive).

Consider `S=c1nc[nH]c2nc[nH]c12`, for which the Potency entry in experiment [6] is “inactive”.

For the compound `N[C@@H](Cc1cc(I)c(Oc2cc(I)c(O)c(I)c2)c(I)c1)C(=O)O`, the activity in [2] is -6.89%; in experiment [4] it was -9.69%; in [5], -6.64%. Further, the activity change, negative = inhibition in experiment [3] was -4.64%.

Turning to `CC(=O)NC[C@H]1CN(c2ccc(N3CCOCC3)c(F)c2)C(=O)O1`, the outcome in experiment [1] was “inactive”.

For the compound `CCOC(=O)C1=C[C@@H](OC(CC)CC)[C@H](NC(C)=O)[C@@H](N)C1`, in experiment [1], the outcome is “inactive”. Besides, the Potency result in experiment [6] is “inactive”.

As for `Cc1ccc(NC(=O)c2ccc(CN3CCN(C)CC3)cc2)cc1Nc1nccc(-c2cccnc2)n1`, the outcome in [1] was “inactive”.

Turning to `Cc1c(OCC(F)(F)F)ccnc1CS(=O)c1nc2ccccc2[nH]1` (stereo not drawn), the activity in experiment [2] is 13%; in [4], 8.13%; in experiment [5], 10%. The activity change, negative = inhibition in [3] was 6.68%.

As to `CC(C)CC(=O)N[C@H](C(=O)N[C@H](C(=O)N[C@@H](CC(C)C)[C@@H](O)CC(=O)N[C@@H](C)C(=O)N[C@@H](CC(C)C)[C@@H](O)CC(=O)O)C(C)C)C(C)C` (Isovaleryl-VV[Sta]A[Sta]-OH), the outcome in experiment [1] was “inactive”.

Turning to `CCN(CC)C(=S)SSC(=S)N(CC)CC`, the activity is -3.32% in experiment [2], -10.3% in experiment [4] and -2.02% in experiment [5]. For the same compound, in [3], the activity change, negative = inhibition is 4.64%.

For `O=c1ccc2ccc(O)c(O)c2o1`, the figures for the activity in [2], in experiment [4] and in [5] were 197%, -4.08% and 2.42%, respectively. The activity change, negative = inhibition in experiment [3] turned out to be 2.41%.

Regarding `C[C@H](Cc1ccc(O)c(O)c1)[C@@H](C)Cc1ccc(O)c(O)c1`, the values for the activity in experiment [2], in experiment [4] and in experiment [5] were 10.2%, -37.4% and -61.1%, respectively. Further, the Potency in [3] is 30.6 µM (active).

Consider `CC(C)c1ccc2c(c1)c(SC(C)(C)C)c(CC(C)(C)C(=O)O)n2Cc1ccc(Cl)cc1`, for which the activity in [2] is -0.145%; in [4], -41.8%; in [5], -5.81%. Further, the Potency in experiment [3] is 30.6 µM (active).

For the compound `CN(C)C(=O)COC(=O)Cc1ccc(OC(=O)c2ccc(N=C(N)N)cc2)cc1`, the outcome in experiment [1] was “inactive”.

For `CCN(CC)CCOc1ccc(Nc2ncc3cc(-c4c(Cl)cccc4Cl)c(=O)n(C)c3n2)cc1`, the activity in [2] is -14.1%; in [4], -19.9%; in experiment [5], -2.93%. The activity change, negative = inhibition in experiment [3] worked out at 1.71%.
